Reference: PubChem BioAssay AID463173 (ICCB-Longwood Screening Facility, Harvard Medical School, 2010)
Screen size: about 52,000 compounds; about 1,700 (3.3%) were called active. The full list was thinned out, with actives kept by preference. A number with no mark means an inactive call. No stated cut-off is given here; in the data, active means survival mostly below about 52% (no sharp cut-off); inactive means mostly above about 56%.

These molecules were tested on Wild type (assay: growth inhibition of S. aureus wild type versus tarO mutant, primary screen, teichoic acid synthesis inhibitors, RN4220, OD600 (AID 463173)). Details: S. aureus RN4220 wild type/DeltatarO growth, OD600, 18 h, hits give low values, screened at 18.75 µg/mL (by protocol).

SMILES | survival
N#C/C(=C\c1ccccc1)C(=O)Nc1sc2c(c1C(N)=O)CCC2 | 75%
Cc1cc(C)cc(Nc2cc(C(=O)NCCCN(Cc3ccccc3)C(C)C)c3ccccc3n2)c1 | -6% (active)
CCOC(=O)c1cc(-c2ccccc2)n(CC(=O)NC2CCC(C)CC2)c1C (configuration not stated) | 81%
COCCn1c(SCC(=O)c2c[nH]c3ccccc23)nc2cc(C(=O)NC(C)C)ccc2c1=O | 14% (active)
O=C(CSc1nc(-c2ccc(F)cc2)cc(C(F)(F)F)n1)NCCc1ccccc1 | 89%
CCOc1ccccc1N1CC(c2nc3ccccc3n2CCCOc2ccccc2)CC1=O (configuration not stated) | 58%
COc1ccc(-c2noc(CN(C(C)C)S(=O)(=O)c3ccc(Br)cc3)n2)cc1 | 81%
CCSc1nnc2n(-c3ccccc3)c(=O)c3c4c(sc3n12)CCCC4 | 108%
O=C(O)c1ccc(-c2nc3ccccc3[nH]2)cc1 | 106%
Cc1ccc(Cl)c2c1N[C@@H](c1ccc(C(=O)O)cc1)[C@H]1CC=C[C@@H]21 | 10% (active)
Cc1ccc(NC(=O)c2c(C)nn(-c3ccccc3)c2-n2cccc2)c(Cl)c1 | 78%
COc1ccc(NC(=O)Cn2c(=O)n(Cc3nc(C)no3)c(=O)c3cc4c(cc32)OCO4)cc1OC | 70%
Cc1ccc(C)c(N2CCN(S(=O)(=O)c3cc(C(=O)Nc4cc(Cl)cc(Cl)c4)ccc3F)CC2)c1 | 85%
Cc1cccc(NC(=O)c2sc3nc4c(cc3c2N)CCCCCC4)c1C | 121%
Fc1ccc(C(NCCc2ccc(Cl)cc2)c2nnc(-c3ccccc3Cl)o2)cc1 (configuration not stated) | 11% (active)
CCC(=O)Oc1c(Sc2ccc(C)cc2)c(C)nn1-c1ccccc1 | 55%
Cc1csc2nc(-c3cccc(NC(=O)c4c(F)cccc4F)c3)cn12 | 121%
COc1ccc(C(=O)CSc2nc3cc(C(=O)NC4CCCC4)ccc3c(=O)n2CC2CCCO2)cc1 (configuration not stated) | 76%
CCc1ccc(NC(=O)Cn2ncc3c(C)n(Cc4cccc(Cl)c4)c(C)c3c2=O)cc1 | 86%
O=C(CSc1nnnn1Cc1ccccc1)Nc1ccccc1 | 114%
CCN(C(=O)Cn1c(=O)oc2cc(Cl)ccc21)c1cccc(C(F)(F)F)c1 | 83%

SMILES | survival
COc1ccc(OCC(=O)Nc2nnc(S(=O)(=O)N3CCc4ccccc43)s2)cc1 | 73%
COc1cc(C2c3c(oc4ccc(C)cc4c3=O)C(=O)N2Cc2ccc(F)cc2)ccc1O (configuration not stated) | 83%
CCC1CCCCN1C(=O)c1sc(-n2nc(C)c(Cc3ccccc3)c2C)nc1C (configuration not stated) | 72%
CC(=O)N1CCCc2cc(S(=O)(=O)N(C)CC(=O)Nc3cccc(Cl)c3C)ccc21 | 68%
O=C(CSc1ncc(CO)n1Cc1ccccc1)Nc1ccc(C(F)(F)F)cc1 | 120%
CCOC(=O)c1cc(-c2ccccc2)n(-c2cccc(C(=O)Nc3ccc(OC)cc3)c2)c1C | 77%
Cc1cn(C)c(CC(=O)Nc2cccc(Cl)c2C)c1C(=O)O | 124%
CC(C)(C)C1CCc2c(sc(NC(=O)c3ccncc3)c2C(=O)Nc2ccccc2Cl)C1 (configuration not stated) | 84%
COc1cc2c(cc1NC(=O)C(C)Oc1ccc(Cl)cc1Cl)oc1ccccc12 (configuration not stated) | 49%
COc1cc2cc(CN(Cc3ccc4c(c3)OCO4)C(=O)NCc3ccccc3)c(=O)[nH]c2cc1OC | 117%
COc1ccccc1OCCn1c(NC(=O)c2ccccc2Cl)nc2ccccc21 | -10% (active)
Cc1ccc(C)c(N2CCN(C(=O)C3CCN(S(=O)(=O)c4cn(C)cn4)CC3)CC2)c1 | 75%
COc1ccc(CC(=O)Nc2sc3c(c2C(=O)Nc2ccc(C)cc2)CCCCC3)cc1 | 136%
Cc1nc(SCC(=O)Nc2nsc(-c3ccc(C(C)(C)C)cc3)n2)c2c3c(sc2n1)CCCC3 | 92%
COc1cccc(CNC(=O)Cn2c(SCC(=O)Nc3ccc(C)c(C)c3)nc3ccccc32)c1 | 76%
O=S(=O)(NCc1ccc(F)cc1)c1ccc2[nH]c3c(c2c1)CCCC3 | -3% (active)
COC(=O)c1ccc(Cl)cc1NC(=O)N(C)CCc1c(C)nn(C)c1C | 111%
CCc1ccc(NC(=O)C(CC)n2c(=O)c(C(F)(F)F)nc3ccccc32)cc1 (configuration not stated) | 81%
COc1ccc(N2CCN(CC(O)COc3ccccc3C(C)(C)C)CC2)cc1 (configuration not stated) | -3% (active)
Cc1ccc(C)c(NC(=O)C(=O)NCCc2csc3nc(-c4ccccc4C)nn23)c1 | 129%
COC(=O)C1(c2ccccc2)NC(c2ccc(O)cc2)C2C(=O)N(c3ccc4c(c3)OCCO4)C(=O)C21 (configuration not stated) | 106%

SMILES | survival
CCCCN(CCCNC(=O)CN1N=C(c2ccccc2)CCC1=O)c1ccccc1 | 72%
O=C(COc1ccc(Cl)cc1)NCC(c1ccco1)S(=O)(=O)c1ccc(Cl)cc1 (configuration not stated) | 78%
CCOc1cc(C)c(C(C)C)cc1S(=O)(=O)n1ccnc1CC | -11% (active)
CCN(CC)c1cc(NC2CCCCC2)c2c3c(onc13)-c1ccccc1C2=O | 5% (active)
Cc1cc(SCC(=O)NCc2ccccc2)nc(=O)[nH]1 | 70%
COc1ccc(-c2cc(C(F)(F)F)nc(SCC(=O)NCc3ccc(F)cc3)n2)cc1 | 90%
CC(C)c1cc(-c2nc(-c3cccc(Cl)c3)no2)n[nH]1 | 131%
COc1cccc(NC(=O)N(Cc2cn(C)c3ccccc23)C2CCCCC2)c1 | 0% (active)
COc1cc(Cl)c(C)cc1NC(=O)c1cnn(-c2ccc(C)cc2)c1-n1cccc1 | 65%
Cn1c(-c2ccccc2)cnc1NCc1ccccc1O | 60%
CCN(Cc1ccccc1)C(c1cccnc1)c1nnnn1Cc1ccccc1 (configuration not stated) | 106%
CCOC(=O)c1cnc2ccc(OCC)cc2c1NCCN(C)C | 103%
CCOc1cccc2c1N[C@@H](c1ccc(C(=O)O)cc1)[C@H]1CC=C[C@@H]21 | 78%
CCOc1ccc(OCC)c(NC(=O)c2cnc(SC)nc2-c2ccccc2)c1 | 0% (active)
O=C(Nc1ccccc1)C(Cc1ccccc1)N1Cc2ccccc2C1=O (configuration not stated) | 90%
COc1ccc(N2CCN(C(=O)Cn3cnc4nc5c(cc4c3=O)CCCC5)CC2)cc1 | 78%
CCCCCn1c(-c2ccc(OC)c(OC)c2)nc2ccccc21 | 1% (active)
CCCn1c2ccccc2c2cnn(CC(=O)NCC3CCN(Cc4ccccc4C)CC3)c(=O)c21 | 14% (active)
N#Cc1c(/N=C/N2CCCCC2)sc2c1CCCC2 | 89%
COc1ccc(-c2c3c(=O)n(C)c(=O)n(C)c3c3n2-c2ccccc2NC3c2ccco2)cc1 (configuration not stated) | 57%
